Assay outcomes as filed in PubChem BioAssay.
Most compounds without a hit are left out; they make up all but 3.4% or so of the library.
MEKK2 WT-MEK5: raises or lowers MEK5 binding to wildtype human MEKK2 PB1 domain | bead flow cytometry, Alexa488-MEK5 binding to MEKK2 WT; actives lie on both sides | binding response (% of control), % at 10 µM | actives 1.1% (n = 290,000) | AID 1531; in the data active = binding response below about 67% or above about 130%
NTR1 ag: NTR1 (human) agonism; activation, % at 20 µM; P30989; NTR1-U2OS beta-arrestin-GFP spot imaging, agonist mode; AID 493036; actives 0.17% (n = 330,000);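 active = activation at or above 40% of the spot to cytoplasm intensity ratio, with at least 20 cells analyzed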;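 also: 0% = DMSO without peptide and 100% = 100 nM NTR1 peptide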
ANO1 activ: activates or potentiates the mouse TMEM16A chloride channel; actives 0.3% (n = 340,000); HEK293 TMEM16A/YFP-H148Q/I152L, iodide quench fluorescence; hits give low values; Q8BHY3; AID 623877; B-score at 10 µM;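 active = fluorescence-ratio B-score plate-corrected deviation score at least 3 library SD below zero, with starting fluorescence score within 5 deviations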;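 also: channel opened by trigger with iodide after compound preincubation; score built on the fluorescence ratio of max minus min over baseline; more negative score means more quench and so TMEM16A activation or potentiation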
Target sequence (Q8BHY3 whole entry, looked up): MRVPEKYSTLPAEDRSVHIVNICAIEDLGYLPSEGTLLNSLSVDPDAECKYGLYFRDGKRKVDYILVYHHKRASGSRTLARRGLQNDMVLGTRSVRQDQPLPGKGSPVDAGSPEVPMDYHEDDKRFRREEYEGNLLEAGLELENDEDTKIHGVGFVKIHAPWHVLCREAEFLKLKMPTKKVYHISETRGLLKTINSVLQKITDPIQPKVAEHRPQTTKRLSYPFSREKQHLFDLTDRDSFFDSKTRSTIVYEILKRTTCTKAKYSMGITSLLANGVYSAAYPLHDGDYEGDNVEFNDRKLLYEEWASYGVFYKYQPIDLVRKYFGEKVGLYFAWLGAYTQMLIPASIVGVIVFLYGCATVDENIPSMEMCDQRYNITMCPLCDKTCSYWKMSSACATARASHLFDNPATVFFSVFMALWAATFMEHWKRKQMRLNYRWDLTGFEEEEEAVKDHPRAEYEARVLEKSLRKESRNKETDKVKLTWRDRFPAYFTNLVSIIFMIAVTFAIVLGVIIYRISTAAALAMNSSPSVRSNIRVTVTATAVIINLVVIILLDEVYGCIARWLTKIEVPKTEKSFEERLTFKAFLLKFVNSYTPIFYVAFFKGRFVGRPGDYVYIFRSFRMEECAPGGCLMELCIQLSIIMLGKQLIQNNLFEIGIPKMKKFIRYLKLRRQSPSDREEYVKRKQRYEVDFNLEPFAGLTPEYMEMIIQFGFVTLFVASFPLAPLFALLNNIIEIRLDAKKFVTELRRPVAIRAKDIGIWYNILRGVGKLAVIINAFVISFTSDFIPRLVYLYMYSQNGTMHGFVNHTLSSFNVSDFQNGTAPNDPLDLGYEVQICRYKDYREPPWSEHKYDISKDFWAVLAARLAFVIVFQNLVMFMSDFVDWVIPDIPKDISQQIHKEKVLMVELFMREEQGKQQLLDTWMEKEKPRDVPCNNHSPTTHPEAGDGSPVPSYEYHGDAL
MEKK3 PB1 HTS: MEKK3-MEK5 PB1 interaction, increase or decrease. binding response (% of control), % at 10 µM. actives 1.4% (n = 290,000). bead-based flow cytometry, Alexa488-MEK5 binding to MEKK3; actives lie on both sides; 0 = blocked by unlabeled MEK5, 100 = vehicle. AID 1529. Q99759;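 active = binding response more than 3 SD above or below the average of its plate-row segment, actives on both sides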;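 also: Alexa488 bead fluorescence after subtracting the streptavidin-only scavenger bead signal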
MEKK2 mut-MEK5: signal of MEK5 binding to mutant human MEKK2 PB1 domain; bead flow cytometry, Alexa488-MEK5 binding to MEKK2 mutant; percent response, % at 10 µM; actives 0.35% (n = 290,000); AID 1530; in the data active = percent response above about 24%, passing the limit was not always enough
ANO1 block: mouse TMEM16A channel inhibition, primary screen. Q8BHY3. HEK293 TMEM16A/YFP iodide influx fluorescence, ionomycin. normalized B-score (activity score, 25-100; higher = stronger inhibition) at 10 µM. actives 1.2% (n = 310,000). AID 588511;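 active = ratio plate-corrected score three or more library SD toward inhibition, starting fluorescence score within five deviations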;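 also: score derived from kinetic fluorescence span divided by baseline fluorescence per well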
MEKK2wt confirm: raises or lowers MEK5 binding to wildtype human MEKK2, retest; shares compounds with MEKK3 PB1 HTS; bead flow cytometry, Alexa488-MEK5 binding to MEKK2 WT; actives lie on both sides; binding response (% of control), % at 10 µM; actives 2.4% (n = 5,900); in the data active = binding response below about 16% or above about 210%; inactive = in between
MEKK2mut-MEK5: signal of MEK5 binding to mutant human MEKK2, retest; shares compounds with MEKK3 PB1 HTS; bead flow cytometry, Alexa488-MEK5 binding to MEKK2 mutant; percent response, % at 10 µM; actives 2% (n = 5,900); in the data active = percent response mostly above about 71%, no sharp cut-off; inactive = mostly below about 38%;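 also: higher means compound restores mutant binding toward wildtype level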
MEKK3-MEK5 inh: confirmation of inhibitors of MEK5 binding to human MEKK3. binding response (% of control), % at 10 µM. actives 1.8% (n = 5,900). shares compounds with MEKK3 PB1 HTS. bead flow cytometry, Alexa488-MEK5 binding to MEKK3; hits give low values. AID 1894;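 active = binding response below 72% of control, or above a set upper limit, though filed actives all read lower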;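 also: 100% = DMSO only wells and 0% = binding blocked by excess unlabeled MEK5; lower values mean stronger disruption of MEK5 binding to MEKK3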
* hit, by the source's call; i = inactive; / = not tested or not shown; [ ] = another dose, or the depositor's remark.

SMILES | MEKK2 WT-MEK5 | NTR1 ag | ANO1 activ | MEKK3 PB1 HTS | MEKK2 mut-MEK5 | ANO1 block | MEKK2wt confirm | MEKK2mut-MEK5 | MEKK3-MEK5 inh
COc1ccc(CC(=O)NNc2ncnc3c2cnn3-c2ccccc2)cc1 | 103 | 0 | i | 136* | 0 | i | 89 | -2 | 97
CC1CCN(c2ccc(/C=N/n3nnnc3N)cc2[N+](=O)[O-])CC1 | 102 | 2 | i | 99 | 0 | i | / | / | /
COc1ccc(C2c3ccc4ccccc4c3Oc3ncn(CCO)c(=N)c32)cc1 (centres undefined) | 151* | 38 | i | 115 | 20 | i | 143 | 27 | 95
CCCS(=O)(=O)N1CCN(CC2CC3C=CC2C3)CC1 (centres undefined) | 104 | -1 | i | 108 | 24* | i | 106 | 12 | 108
S=C(Nc1ccc(Br)cc1)NC1CCCCC1 | 116 | 2 | i | 151* | 1 | i | 108 | 6 | 107
COc1ccc(/C=C(/C#N)C(=O)Nc2cccc([N+](=O)[O-])c2)cc1C(=O)O | 98 | -1 | i | 104 | -3 | i | / | / | /
COc1cc(C(Nc2ccc(S(=O)(=O)NCC3CCCO3)cc2)C(=O)NC(C)(C)C)cc(OC)c1OC (centres undefined) | 121 | 0 | i | 129* | 30 | i | 102 | 1 | 99
O=C(CC1C(=O)NCCN1CC1CCCCC1)NCCc1ccc(F)cc1 (centres undefined) | 139* | -1 | i | 112 | -3 | i | 138 | 57 | 108
Cc1ccc(C(=O)Nc2cccnc2)cc1S(=O)(=O)N1CCOCC1 | 125 | -2 | i | 129* | 10 | i | 107 | 6 | 105
COc1ccc(/C(C)=N/NC(=O)c2cc(-c3cccnc3)nc3ccccc23)cc1 | 110 | 2 | i | 147* | 0 | i | 129 | 27 | 121
CCCOc1ccc(C2NC(=O)NC2=O)cc1 (centres undefined) | 120 | 0 | i | 123* | 8 | i | 108 | 3 | 108
C#CCOCCOCCOCCNc1nc(N2CCOCC2)nc(N2CCN(C(=O)[C@H](Cc3ccc(O)cc3)n3cc([C@@H](N)CC(C)C)nn3)CC2)n1 | 113 | -4 | i | 103 | 8 | i | / | / | /
O=C(NCc1ccco1)/C(=C\C=C\c1ccccc1)NC(=O)c1ccccc1Br | 101 | 2 | i | 89 | 6 | i | / | / | /
